Source: the supplement of paper PMC9262897, “Low-cost anti-mycobacterial drug discovery using engineered E. coli” (Nature Communications, 2022)
Where a name gives a salt, the structure may show the parent alone. ± gives the standard deviation of the averaged measurements.

Test system: E. coli TESEC Mtb Alr
Assay: growth (OD600 after 10 h); higher = more growth (less inhibition)
Conditions: compound 0.1 mM
Method: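 TESEC Mtb Alr E. coli, or the Alr+ wild-type control, in 384-well plates with Prestwick library compounds at 0.1 mM and 1% DMSO, across arabinose induction levels of 1E3 to 1E7 nM. Growth is read as OD600 after 10 h at 37 °C in triplicate biological replicates.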

[1] = arabinose 1000 nM, raw OD600 reference: median of DMSO wells 0.294, cell-free background 0.041
[2] = arabinose 10000 nM, raw OD600 reference: median of DMSO wells 0.264, cell-free background 0.041
[3] = arabinose 100000 nM, raw OD600 reference: median of DMSO wells 0.201, cell-free background 0.041
[4] = arabinose 1000000 nM, raw OD600 reference: median of DMSO wells 0.193, cell-free background 0.041
[5] = arabinose 10000000 nM, raw OD600 reference: median of DMSO wells 0.146, cell-free background 0.041

| Structure (SMILES) | growth [1] | growth [2] | growth [3] | growth [4] | growth [5] |
| --- | --- | --- | --- | --- | --- |
| Cc1cc(N)c2ccccc2[n+]1CCCCCCCCCC[n+]1c(C)cc(N)c2ccccc21 [Dequalinium dichloride] | 0.04803 ± 0.00032 | 0.0469 ± 0.00052 | 0.04963 ± 0.00015 | 0.0458 ± 0.00071 | 0.049 ± 0.0001 |
| CN(C)CCN(Cc1cccs1)c1ccccn1 [Methapyrilene hydrochloride] | 0.281 ± 0.012 | 0.252 ± 0.007 | 0.224 ± 0.024 | 0.165 ± 0.0065 | 0.143 ± 0.0051 |
| CCN(CC)CC(=O)Nc1c(C)cccc1C [Lidocaine hydrochloride] | 0.256 ± 0.062 | 0.273 ± 0.017 | 0.194 ± 0.01 | 0.183 ± 0.0033 | 0.146 ± 0.0067 |
| CC(C)NCC(O)c1ccc2ccccc2c1 (stereo not given) [Pronethalol hydrochloride] | 0.305 ± 0.0032 | 0.2658 ± 0.0016 | 0.207 ± 0.023 | 0.187 ± 0.0061 | 0.142 ± 0.0032 |
| NS(=O)(=O)c1cc(C(=O)O)c(NCc2ccco2)cc1Cl [Furosemide] | 0.303 ± 0.0075 | 0.2547 ± 0.00051 | 0.242 ± 0.024 | 0.18 ± 0.0021 | 0.148 ± 0.0056 |
| COc1ccc(CC(C)NCC(O)c2ccc(O)c(NC=O)c2)cc1 (stereo not given) [Formoterol fumarate] | 0.298 ± 0.0087 | 0.293 ± 0.011 | 0.219 ± 0.024 | 0.18 ± 0.011 | 0.16 ± 0.0057 |
| O=C(O)c1ccccc1OP(=O)(O)O [Fosfosal] | 0.292 ± 0.017 | 0.266 ± 0.0057 | 0.192 ± 0.026 | 0.198 ± 0.0055 | 0.137 ± 0.0018 |
| CNCCC=C1c2ccccc2CCc2ccccc21 [Nortriptyline hydrochloride] | 0.181 ± 0.0093 | 0.205 ± 0.011 | 0.155 ± 0.01 | 0.0683 ± 0.00076 | 0.0845 ± 0.0019 |
